These results are taken from paper PMC7862700, “An all-to-all approach to the identification of sequence-specific readers for epigenetic DNA modifications on cytosine”.

Common to all, as to assay: DAPPL (digital affinity profiling via proximity ligation, sequencing); 10 mM Tris-HCl pH 7.5, 50 mM NaCl, 1 mM DTT, 4% glycerol, room temperature, 30 min; GST-TFs on glutathione beads, 16-mer random dsDNA library, 0.1% formaldehyde crosslink after washing; high values mean tight binding
The target in one assay is T1, FEV (Homo sapiens, UniProt Q99581 1-238).
T1 sequence: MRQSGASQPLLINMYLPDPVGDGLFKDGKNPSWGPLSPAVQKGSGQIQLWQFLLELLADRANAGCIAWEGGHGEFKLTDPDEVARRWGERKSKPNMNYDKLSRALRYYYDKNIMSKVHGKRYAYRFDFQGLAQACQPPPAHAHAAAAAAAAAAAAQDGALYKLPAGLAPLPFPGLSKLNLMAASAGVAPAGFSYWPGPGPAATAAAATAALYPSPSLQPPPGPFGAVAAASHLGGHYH
Particulars: protein: recombinant; tags: N-terminal GST; dsDNA, one strand shown. The method in brief: (§1)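 In yeast, human transcription factors were expressed with a GST fusion, then pulled down on glutathione beads and given DNA barcodes. Pooled with a tag-only sample, they were exposed to 200 nmole of a 16-mer random double-stranded DNA library (Tris/NaCl/DTT/glycerol buffer, room temperature, 30 min), washed, crosslinked with 0.1% formaldehyde, proximity-ligated using BsaI/T4 ligase for 1 h at 37 °C, PCR-amplified and read on an Illumina NextSeq500. Each hexamer's frequency of reads for a factor, divided by the matching frequency for the tag-only sample, gives the binding signal.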

A further assay has as its target ETV5 (Homo sapiens, UniProt P41161 1-510). Particulars: protein: recombinant; tags: N-terminal GST; dsDNA, one strand shown. In outline:
as §1

The next assay concerns the target HSF1 (Homo sapiens, UniProt Q00613 1-529). As to conditions: protein: recombinant; tags: N-terminal GST; chain copies: 3; dsDNA, one strand shown. In outline: as §1
The target of a further assay is T2, SPIC (Homo sapiens, UniProt Q8N5J4 1-248).
T2 sequence: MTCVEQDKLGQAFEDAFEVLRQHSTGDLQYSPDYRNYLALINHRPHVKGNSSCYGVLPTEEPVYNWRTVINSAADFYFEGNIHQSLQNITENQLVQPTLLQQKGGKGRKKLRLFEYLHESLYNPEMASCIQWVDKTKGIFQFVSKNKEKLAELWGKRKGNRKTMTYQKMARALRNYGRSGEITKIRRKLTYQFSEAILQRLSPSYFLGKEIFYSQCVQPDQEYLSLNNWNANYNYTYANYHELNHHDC
As to conditions: protein: recombinant; tags: N-terminal GST; dsDNA, one strand shown. The method in brief:
as §1

The target in the next assay is ELF4 (Homo sapiens, UniProt Q99607 1-663). As to conditions: protein: recombinant; tags: N-terminal GST; dsDNA, one strand shown. In outline:
as §1

The next assay addresses T3, ELK4 (Homo sapiens, UniProt P28324-2 1-405).
T3 sequence: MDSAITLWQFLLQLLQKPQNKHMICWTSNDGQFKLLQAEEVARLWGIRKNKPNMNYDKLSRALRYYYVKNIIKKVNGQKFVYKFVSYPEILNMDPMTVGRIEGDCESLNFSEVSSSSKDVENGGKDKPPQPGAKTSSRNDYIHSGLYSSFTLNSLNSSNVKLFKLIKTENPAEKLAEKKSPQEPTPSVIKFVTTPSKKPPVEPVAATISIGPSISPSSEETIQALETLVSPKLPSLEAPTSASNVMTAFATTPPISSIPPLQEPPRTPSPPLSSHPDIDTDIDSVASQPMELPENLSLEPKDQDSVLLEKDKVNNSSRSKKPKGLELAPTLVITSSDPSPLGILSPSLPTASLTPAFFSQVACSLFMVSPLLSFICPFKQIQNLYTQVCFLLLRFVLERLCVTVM
Particulars: protein: recombinant; tags: N-terminal GST; dsDNA, one strand shown. In outline:
as §1

For the next assay, the target named is T4, ETV2 (Homo sapiens, UniProt O00321 1-342).
T4 sequence: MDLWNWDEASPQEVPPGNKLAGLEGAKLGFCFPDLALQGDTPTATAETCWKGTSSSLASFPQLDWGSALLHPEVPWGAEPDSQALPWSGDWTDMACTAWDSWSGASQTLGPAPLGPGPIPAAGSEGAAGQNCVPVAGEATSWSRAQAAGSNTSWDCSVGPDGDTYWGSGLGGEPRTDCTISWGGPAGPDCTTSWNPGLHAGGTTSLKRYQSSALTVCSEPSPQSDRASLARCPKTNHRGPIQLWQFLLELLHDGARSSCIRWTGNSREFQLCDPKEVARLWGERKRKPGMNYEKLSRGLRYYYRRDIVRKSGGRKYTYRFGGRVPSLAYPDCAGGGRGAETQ
As to conditions: protein: recombinant; tags: N-terminal GST; dsDNA, one strand shown. The method in brief:
as §1

A further assay has as its target T5, ELF3 (Homo sapiens, UniProt P78545 1-371).
T5 sequence: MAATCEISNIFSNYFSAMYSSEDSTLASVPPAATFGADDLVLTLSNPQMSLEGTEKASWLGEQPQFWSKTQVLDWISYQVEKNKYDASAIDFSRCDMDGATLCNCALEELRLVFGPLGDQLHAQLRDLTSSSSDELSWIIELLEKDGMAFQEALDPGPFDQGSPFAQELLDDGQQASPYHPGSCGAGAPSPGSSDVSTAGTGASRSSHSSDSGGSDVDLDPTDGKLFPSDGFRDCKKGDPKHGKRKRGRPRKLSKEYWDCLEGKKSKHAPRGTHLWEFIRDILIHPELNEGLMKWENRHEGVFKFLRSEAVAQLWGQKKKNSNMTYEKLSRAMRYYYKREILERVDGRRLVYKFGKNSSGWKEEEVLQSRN
As to conditions: protein: recombinant; tags: N-terminal GST; dsDNA, one strand shown. The method in brief: as §1

The target in another assay is CRX (Homo sapiens, UniProt O43186 1-299). As to conditions: protein: recombinant; tags: N-terminal GST; dsDNA, one strand shown. In outline: as §1
The next assay concerns the target ETV1 (Homo sapiens, UniProt P50549 1-477). As to conditions: protein: recombinant; tags: N-terminal GST; dsDNA, one strand shown. In outline: as §1
A further assay addresses T6, ERF (Homo sapiens, UniProt P50548 1-548).
T6 sequence: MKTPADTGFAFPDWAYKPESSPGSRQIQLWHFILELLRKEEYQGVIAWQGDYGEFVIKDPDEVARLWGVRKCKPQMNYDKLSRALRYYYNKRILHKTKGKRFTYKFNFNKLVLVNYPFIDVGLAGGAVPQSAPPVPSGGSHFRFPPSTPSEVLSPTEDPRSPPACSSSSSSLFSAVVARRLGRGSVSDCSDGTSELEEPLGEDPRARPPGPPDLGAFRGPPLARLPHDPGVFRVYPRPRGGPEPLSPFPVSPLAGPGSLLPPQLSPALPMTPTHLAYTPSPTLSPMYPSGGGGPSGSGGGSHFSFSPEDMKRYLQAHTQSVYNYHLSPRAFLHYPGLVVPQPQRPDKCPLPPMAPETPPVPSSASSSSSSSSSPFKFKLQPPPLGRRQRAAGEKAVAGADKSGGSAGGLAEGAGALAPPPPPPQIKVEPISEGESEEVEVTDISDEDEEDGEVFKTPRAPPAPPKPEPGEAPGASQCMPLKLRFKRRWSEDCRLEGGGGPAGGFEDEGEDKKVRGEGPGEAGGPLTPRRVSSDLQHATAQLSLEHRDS
As to conditions: protein: recombinant; tags: N-terminal GST; dsDNA, one strand shown. In outline: as §1

A further assay addresses T7, ETV3L (Homo sapiens, UniProt Q6ZN32 1-361).
T7 sequence: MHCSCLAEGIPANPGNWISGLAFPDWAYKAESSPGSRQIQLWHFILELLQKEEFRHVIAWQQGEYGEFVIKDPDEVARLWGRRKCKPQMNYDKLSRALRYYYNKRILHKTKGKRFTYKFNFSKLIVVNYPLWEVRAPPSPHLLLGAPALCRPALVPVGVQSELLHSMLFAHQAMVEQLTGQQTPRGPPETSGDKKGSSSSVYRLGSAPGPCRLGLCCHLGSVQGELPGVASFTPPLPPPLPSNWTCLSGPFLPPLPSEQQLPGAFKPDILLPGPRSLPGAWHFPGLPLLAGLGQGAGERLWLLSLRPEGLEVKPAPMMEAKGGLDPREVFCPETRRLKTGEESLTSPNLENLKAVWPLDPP
Particulars: protein: recombinant; tags: N-terminal GST; dsDNA, one strand shown. In outline: as §1

In another assay the target is T8, ETS2 (Homo sapiens, UniProt P15036 1-469).
T8 sequence: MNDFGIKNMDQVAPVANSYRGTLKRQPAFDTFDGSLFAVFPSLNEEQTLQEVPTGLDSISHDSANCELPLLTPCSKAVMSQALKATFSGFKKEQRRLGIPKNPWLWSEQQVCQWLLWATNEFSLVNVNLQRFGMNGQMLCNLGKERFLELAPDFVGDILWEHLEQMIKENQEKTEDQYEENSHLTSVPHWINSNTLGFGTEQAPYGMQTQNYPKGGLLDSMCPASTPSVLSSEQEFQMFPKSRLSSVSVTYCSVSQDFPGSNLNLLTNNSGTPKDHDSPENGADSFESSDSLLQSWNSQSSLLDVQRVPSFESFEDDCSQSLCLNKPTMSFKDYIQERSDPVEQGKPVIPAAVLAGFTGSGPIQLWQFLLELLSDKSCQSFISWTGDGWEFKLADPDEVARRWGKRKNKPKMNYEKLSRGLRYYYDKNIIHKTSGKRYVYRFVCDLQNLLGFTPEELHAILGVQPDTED
Particulars: protein: recombinant; tags: N-terminal GST; dsDNA, one strand shown. The method in brief:
as §1

The next assay has as its target T9, SPDEF (Homo sapiens, UniProt O95238 1-335).
T9 sequence: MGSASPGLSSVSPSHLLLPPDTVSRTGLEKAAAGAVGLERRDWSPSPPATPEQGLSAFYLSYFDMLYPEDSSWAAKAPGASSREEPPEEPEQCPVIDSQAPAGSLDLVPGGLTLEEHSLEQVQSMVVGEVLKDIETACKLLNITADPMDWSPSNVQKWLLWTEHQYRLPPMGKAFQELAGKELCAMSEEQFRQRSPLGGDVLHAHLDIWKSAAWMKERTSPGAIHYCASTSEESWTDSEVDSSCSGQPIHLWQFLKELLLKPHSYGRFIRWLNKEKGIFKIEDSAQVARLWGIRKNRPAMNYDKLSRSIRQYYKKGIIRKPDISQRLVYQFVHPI
As to conditions: protein: recombinant; tags: N-terminal GST; dsDNA, one strand shown. The method in brief: as §1

Another assay deals with T10, ETV7 (Homo sapiens, UniProt Q9Y603 1-341).
T10 sequence: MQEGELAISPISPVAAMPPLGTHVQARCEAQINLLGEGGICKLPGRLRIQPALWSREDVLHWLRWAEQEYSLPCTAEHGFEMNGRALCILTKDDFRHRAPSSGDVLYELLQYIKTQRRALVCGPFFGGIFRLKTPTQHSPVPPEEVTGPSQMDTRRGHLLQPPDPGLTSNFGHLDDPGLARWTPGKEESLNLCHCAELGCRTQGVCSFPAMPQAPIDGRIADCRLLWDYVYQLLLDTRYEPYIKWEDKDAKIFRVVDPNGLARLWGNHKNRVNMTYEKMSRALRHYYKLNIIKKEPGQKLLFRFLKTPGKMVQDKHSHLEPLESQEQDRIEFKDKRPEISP
Particulars: protein: recombinant; tags: N-terminal GST; dsDNA, one strand shown. The method in brief:
as §1

In the next assay the target is T11, ELF5 (Homo sapiens, UniProt Q9UKW6-2 1-255).
T11 sequence: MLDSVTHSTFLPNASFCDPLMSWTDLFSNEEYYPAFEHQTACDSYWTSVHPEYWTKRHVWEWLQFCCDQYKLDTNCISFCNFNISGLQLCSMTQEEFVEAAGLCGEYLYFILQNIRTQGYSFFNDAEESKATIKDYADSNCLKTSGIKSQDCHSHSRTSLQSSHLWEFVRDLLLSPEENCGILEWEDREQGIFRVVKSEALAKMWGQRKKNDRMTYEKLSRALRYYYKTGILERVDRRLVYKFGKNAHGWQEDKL
As to conditions: protein: recombinant; tags: N-terminal GST; dsDNA, one strand shown. In outline:
as §1

The next assay deals with T12, ETV3 (Homo sapiens, UniProt P41162-2 1-143).
T12 sequence: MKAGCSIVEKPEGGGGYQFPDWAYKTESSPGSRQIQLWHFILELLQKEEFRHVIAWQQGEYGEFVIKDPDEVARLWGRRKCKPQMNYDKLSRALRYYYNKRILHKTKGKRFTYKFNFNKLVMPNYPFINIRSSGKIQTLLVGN
As to conditions: protein: recombinant; tags: N-terminal GST; dsDNA, one strand shown. In outline:
as §1

The target of a further assay is ETV6 (Homo sapiens, UniProt P41212 1-452). As to conditions: protein: recombinant; tags: N-terminal GST; dsDNA, one strand shown. The method in brief: as §1
ETV6, sequence (P41212 whole entry): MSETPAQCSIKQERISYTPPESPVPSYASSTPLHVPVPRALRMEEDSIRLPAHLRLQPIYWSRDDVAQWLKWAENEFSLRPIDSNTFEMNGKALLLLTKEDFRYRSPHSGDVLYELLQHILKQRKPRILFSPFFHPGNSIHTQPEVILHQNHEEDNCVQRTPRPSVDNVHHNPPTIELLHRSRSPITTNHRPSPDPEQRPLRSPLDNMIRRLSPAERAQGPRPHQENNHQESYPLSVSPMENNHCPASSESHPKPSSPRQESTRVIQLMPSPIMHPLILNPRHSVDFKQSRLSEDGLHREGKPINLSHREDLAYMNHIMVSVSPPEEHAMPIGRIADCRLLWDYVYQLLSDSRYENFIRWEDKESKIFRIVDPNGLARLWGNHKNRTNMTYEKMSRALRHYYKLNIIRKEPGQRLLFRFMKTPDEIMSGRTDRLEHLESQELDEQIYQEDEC

HSF1, sequence (Q00613 whole entry): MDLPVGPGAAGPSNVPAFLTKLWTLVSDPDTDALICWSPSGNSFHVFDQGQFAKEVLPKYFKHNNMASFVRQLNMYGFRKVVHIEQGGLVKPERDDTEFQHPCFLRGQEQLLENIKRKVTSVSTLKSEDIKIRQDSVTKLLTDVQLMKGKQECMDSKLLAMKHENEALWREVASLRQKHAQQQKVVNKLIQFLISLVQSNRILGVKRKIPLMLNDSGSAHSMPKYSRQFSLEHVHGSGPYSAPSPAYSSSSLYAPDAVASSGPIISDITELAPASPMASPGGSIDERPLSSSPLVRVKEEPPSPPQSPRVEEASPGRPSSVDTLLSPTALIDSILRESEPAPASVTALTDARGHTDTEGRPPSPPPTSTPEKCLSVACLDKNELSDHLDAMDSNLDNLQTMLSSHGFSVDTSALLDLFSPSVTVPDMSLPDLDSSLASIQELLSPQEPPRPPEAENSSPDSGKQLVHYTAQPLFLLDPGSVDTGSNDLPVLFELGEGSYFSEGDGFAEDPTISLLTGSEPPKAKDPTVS
CRX, sequence (O43186 whole entry): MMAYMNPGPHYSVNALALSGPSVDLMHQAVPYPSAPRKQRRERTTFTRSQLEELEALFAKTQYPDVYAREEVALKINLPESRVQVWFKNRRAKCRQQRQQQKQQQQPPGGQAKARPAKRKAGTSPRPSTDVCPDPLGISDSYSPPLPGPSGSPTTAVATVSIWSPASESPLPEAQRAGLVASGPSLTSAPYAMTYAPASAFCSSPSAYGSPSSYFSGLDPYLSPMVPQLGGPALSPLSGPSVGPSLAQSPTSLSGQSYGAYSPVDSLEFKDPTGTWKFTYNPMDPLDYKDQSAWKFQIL
ELF4, sequence (Q99607 whole entry): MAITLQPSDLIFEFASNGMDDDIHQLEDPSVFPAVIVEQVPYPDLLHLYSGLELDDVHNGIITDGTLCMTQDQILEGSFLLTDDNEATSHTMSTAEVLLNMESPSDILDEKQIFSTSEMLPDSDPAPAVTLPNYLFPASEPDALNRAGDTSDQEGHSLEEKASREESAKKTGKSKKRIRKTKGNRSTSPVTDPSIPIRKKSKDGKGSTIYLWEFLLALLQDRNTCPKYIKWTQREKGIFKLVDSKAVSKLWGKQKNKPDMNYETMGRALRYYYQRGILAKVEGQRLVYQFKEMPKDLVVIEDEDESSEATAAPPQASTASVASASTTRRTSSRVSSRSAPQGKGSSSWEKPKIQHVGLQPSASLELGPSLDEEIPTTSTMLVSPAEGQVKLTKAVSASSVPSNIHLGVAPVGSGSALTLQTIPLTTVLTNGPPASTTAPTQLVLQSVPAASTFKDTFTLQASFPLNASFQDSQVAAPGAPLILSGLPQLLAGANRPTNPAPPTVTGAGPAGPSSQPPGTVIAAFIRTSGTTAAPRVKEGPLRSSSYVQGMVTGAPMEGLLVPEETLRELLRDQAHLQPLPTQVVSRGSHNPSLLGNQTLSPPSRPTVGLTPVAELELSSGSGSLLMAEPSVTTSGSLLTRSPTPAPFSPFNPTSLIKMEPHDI
ETV5, sequence (P41161 whole entry): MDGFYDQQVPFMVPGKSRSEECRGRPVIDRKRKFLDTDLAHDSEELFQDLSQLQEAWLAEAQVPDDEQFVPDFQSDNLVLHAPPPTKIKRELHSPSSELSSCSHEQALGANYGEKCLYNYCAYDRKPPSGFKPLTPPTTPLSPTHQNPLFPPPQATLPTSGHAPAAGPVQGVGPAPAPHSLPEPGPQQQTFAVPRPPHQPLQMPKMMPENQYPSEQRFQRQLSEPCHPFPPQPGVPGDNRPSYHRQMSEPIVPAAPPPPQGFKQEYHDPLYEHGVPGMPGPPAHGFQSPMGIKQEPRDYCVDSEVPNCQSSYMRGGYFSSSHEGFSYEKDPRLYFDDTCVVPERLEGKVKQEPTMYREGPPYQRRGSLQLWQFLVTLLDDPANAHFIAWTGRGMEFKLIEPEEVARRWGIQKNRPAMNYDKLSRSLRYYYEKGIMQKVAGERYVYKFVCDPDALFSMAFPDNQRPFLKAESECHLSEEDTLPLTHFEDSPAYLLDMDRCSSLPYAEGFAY
ETV1, sequence (P50549 whole entry): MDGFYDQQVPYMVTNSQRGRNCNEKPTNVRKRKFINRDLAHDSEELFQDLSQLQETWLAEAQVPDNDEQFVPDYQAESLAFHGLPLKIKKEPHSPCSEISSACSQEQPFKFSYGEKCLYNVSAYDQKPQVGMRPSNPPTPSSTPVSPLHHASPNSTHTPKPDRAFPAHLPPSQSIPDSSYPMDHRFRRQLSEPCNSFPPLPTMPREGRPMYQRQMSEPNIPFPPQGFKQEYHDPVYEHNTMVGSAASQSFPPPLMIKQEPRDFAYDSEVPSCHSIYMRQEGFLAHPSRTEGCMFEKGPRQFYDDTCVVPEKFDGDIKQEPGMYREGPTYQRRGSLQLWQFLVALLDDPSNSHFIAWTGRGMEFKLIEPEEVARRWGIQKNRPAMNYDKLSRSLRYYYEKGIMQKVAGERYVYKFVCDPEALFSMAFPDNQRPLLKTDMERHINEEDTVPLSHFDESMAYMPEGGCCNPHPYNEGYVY

TCTTCG: the binding signal with FEV is 1.49 fold enrichment (6-mer frequency, TF over GST control); with ETV5 it was 1.51 fold enrichment (6-mer frequency, TF over GST control); with HSF1, 1.97 fold enrichment (6-mer frequency, TF over GST control); with SPIC, 1.38 fold enrichment (6-mer frequency, TF over GST control); in the assay with ELF4, 1.49 fold enrichment (6-mer frequency, TF over GST control); with ELK4 it was 1.45 fold enrichment (6-mer frequency, TF over GST control). The binding signal is 1.5 fold enrichment (6-mer frequency, TF over GST control) in the assay with ETV2; 1.47 fold enrichment (6-mer frequency, TF over GST control) in the assay with ELF3; 1.61 fold enrichment (6-mer frequency, TF over GST control) with CRX; 1.47 fold enrichment (6-mer frequency, TF over GST control) with ETV1; 1.45 fold enrichment (6-mer frequency, TF over GST control) in the assay with ERF; 1.48 fold enrichment (6-mer frequency, TF over GST control) with ETV3L. The binding signal in the assay with ETS2 was 1.55 fold enrichment (6-mer frequency, TF over GST control); with SPDEF, 1.49 fold enrichment (6-mer frequency, TF over GST control); with ETV7 it was 1.46 fold enrichment (6-mer frequency, TF over GST control); with ELF5, 1.4 fold enrichment (6-mer frequency, TF over GST control); in the assay with ETV3, 1.49 fold enrichment (6-mer frequency, TF over GST control); with ETV6, 1.36 fold enrichment (6-mer frequency, TF over GST control).
